The target in experiment [1] is T1, Serine/threonine-protein kinase Nek9 (Homo sapiens) (UniProt Q8TD19).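 Further: each value is a mean percent inhibition of NEK9.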
T1 sequence (whole entry): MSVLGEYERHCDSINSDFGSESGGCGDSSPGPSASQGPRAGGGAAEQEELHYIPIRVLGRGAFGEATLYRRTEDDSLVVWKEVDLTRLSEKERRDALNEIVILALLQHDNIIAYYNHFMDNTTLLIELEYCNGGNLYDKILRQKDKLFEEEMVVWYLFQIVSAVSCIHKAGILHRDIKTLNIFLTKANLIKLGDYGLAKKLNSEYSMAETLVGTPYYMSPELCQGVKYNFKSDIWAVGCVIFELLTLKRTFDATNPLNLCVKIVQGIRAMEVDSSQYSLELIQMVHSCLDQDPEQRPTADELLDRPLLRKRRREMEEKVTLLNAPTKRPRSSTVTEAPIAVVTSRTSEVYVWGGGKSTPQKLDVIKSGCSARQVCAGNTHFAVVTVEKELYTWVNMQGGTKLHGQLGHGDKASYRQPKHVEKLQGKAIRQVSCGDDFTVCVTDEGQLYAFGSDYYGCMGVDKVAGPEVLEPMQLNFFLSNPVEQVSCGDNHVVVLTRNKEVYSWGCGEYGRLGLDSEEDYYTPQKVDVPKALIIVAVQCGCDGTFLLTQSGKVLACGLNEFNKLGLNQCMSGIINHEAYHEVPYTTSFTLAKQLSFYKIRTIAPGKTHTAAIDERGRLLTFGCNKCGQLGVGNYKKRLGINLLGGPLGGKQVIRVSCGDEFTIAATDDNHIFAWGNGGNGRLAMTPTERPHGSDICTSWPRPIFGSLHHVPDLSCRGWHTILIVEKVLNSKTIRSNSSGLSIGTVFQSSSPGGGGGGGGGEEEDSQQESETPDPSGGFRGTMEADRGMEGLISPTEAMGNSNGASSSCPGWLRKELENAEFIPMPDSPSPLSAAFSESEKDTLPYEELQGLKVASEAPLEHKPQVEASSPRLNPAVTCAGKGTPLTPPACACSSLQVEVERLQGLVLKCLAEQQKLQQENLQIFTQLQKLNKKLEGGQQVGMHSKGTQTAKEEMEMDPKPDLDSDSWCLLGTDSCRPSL
As to conditions: at 1 µM.

The target in experiment [2] is Serine/threonine-protein kinase PLK1 (Homo sapiens) (UniProt P53350). As to conditions: at 0.1 µM.
Chain of Serine/threonine-protein kinase PLK1 (Homo sapiens) (P53350 whole entry): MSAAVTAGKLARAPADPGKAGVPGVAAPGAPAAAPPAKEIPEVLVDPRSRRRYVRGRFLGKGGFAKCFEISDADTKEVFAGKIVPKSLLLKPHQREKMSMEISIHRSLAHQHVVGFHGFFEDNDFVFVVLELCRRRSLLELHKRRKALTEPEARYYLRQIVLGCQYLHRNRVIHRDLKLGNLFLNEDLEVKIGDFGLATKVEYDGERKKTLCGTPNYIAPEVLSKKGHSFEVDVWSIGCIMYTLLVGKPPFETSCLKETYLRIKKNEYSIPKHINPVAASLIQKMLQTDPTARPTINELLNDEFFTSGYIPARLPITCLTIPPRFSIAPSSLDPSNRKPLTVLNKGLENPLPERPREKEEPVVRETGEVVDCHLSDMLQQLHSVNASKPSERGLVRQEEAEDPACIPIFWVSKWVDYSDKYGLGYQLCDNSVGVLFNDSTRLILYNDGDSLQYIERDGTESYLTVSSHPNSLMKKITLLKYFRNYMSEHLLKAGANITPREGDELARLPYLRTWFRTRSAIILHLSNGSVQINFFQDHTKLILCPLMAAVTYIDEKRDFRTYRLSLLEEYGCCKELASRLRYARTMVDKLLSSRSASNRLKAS
Experiment [3] has the same target. As to conditions: at 1 µM.
In experiment [4] the target is T2, Dual specificity protein kinase TTK (Homo sapiens) (UniProt P33981).
T2 sequence (whole entry): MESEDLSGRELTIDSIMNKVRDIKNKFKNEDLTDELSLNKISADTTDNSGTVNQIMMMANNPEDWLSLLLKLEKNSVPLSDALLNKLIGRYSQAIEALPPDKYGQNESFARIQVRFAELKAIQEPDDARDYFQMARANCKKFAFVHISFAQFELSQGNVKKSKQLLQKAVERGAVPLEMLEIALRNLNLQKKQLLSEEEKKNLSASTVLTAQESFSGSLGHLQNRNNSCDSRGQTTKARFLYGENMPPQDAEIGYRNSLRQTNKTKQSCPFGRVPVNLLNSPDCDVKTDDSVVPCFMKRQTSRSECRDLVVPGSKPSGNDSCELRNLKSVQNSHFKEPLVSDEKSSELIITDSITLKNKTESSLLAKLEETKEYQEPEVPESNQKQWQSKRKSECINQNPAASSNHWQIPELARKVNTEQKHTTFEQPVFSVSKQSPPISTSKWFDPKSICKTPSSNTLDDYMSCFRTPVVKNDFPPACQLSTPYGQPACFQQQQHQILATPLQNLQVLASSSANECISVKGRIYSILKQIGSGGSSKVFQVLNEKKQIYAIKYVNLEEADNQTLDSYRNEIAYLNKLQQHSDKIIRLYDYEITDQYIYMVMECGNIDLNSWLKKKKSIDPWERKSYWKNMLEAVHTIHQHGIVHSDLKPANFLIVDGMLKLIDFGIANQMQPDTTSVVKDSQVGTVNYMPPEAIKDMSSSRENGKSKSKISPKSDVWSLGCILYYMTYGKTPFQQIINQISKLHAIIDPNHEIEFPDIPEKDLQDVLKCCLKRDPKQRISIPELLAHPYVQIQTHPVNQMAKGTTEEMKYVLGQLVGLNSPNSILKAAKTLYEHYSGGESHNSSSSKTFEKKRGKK
As to conditions: at 0.1 µM.

Experiment [5] concerns T3, Receptor-type tyrosine-protein kinase FLT3 (Homo sapiens), P36888 [D835Y].
T3 sequence (whole entry): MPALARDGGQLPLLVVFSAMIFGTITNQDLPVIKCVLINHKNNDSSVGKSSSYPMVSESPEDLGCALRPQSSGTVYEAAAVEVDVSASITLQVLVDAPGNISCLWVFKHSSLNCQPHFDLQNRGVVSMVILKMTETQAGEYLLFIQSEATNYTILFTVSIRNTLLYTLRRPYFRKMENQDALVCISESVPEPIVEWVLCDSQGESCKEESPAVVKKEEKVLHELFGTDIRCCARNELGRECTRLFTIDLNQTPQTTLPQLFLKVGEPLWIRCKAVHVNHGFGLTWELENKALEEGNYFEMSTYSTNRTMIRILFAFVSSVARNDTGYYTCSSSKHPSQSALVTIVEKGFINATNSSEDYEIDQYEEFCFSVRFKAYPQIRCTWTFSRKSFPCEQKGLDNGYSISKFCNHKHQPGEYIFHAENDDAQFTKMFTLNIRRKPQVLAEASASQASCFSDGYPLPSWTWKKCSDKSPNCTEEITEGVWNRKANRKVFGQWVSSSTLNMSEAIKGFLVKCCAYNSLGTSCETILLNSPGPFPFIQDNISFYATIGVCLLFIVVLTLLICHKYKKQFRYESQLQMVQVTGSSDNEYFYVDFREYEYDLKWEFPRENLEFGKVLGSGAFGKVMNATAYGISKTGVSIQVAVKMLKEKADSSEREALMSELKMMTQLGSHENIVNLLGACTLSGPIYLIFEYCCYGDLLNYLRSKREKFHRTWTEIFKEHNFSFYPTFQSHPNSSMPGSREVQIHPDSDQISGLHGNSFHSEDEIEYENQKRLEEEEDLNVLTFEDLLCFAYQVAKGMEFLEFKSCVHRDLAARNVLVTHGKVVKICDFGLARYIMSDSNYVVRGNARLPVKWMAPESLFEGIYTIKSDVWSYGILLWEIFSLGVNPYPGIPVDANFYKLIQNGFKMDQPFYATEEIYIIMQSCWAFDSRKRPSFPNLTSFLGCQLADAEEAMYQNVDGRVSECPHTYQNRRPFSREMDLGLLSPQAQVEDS
As to conditions: at 1 µM.

Experiment [6] concerns the target Vascular endothelial growth factor receptor 3 (Homo sapiens) (UniProt P35916). As to conditions: at 0.1 µM.
Experiment [7] shares this target. As to conditions: at 1 µM.
Experiment [8] deals with Macrophage colony-stimulating factor 1 receptor (Homo sapiens) (UniProt P07333). As to conditions: at 0.1 µM.
For experiment [9] the target is unchanged. As to conditions: at 1 µM.
Experiment [10] has as its target Tyrosine-protein kinase Fyn (Homo sapiens) (UniProt P06241). As to conditions: at 0.1 µM.
Experiment [11] shares this target. As to conditions: at 1 µM.
For experiment [12], the target named is Tyrosine-protein kinase HCK (Homo sapiens) (UniProt P08631). As to conditions: at 0.1 µM.
Chain of Tyrosine-protein kinase HCK (Homo sapiens) (P08631 2-526 limits assumed): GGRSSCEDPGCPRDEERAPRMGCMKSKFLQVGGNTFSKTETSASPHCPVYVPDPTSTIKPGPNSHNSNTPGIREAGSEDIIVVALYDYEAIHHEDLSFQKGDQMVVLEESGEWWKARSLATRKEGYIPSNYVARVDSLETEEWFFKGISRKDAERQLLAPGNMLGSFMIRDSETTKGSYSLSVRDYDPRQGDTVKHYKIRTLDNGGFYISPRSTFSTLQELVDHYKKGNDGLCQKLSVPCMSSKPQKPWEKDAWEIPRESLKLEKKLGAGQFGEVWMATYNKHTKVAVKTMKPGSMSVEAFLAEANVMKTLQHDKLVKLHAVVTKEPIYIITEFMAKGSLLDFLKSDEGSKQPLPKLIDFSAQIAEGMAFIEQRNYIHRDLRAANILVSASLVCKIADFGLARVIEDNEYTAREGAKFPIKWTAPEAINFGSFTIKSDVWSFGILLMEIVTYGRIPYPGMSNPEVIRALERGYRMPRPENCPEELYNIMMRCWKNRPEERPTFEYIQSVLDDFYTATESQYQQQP
Experiment [13] has the same target. As to conditions: at 1 µM.
The target in experiment [14] is Insulin-like growth factor 1 receptor (Homo sapiens) (UniProt P08069). As to conditions: at 0.1 µM.
Experiment [15] shares this target. As to conditions: at 1 µM.
Experiment [16] deals with Insulin receptor (Homo sapiens) (UniProt P06213). As to conditions: at 0.1 µM.
Experiment [17] shares this target. As to conditions: at 1 µM.
Experiment [18] deals with Insulin receptor-related protein (Homo sapiens) (UniProt P14616). As to conditions: at 0.1 µM.
Chain of Insulin receptor-related protein (Homo sapiens) (P14616 27-742 limits assumed): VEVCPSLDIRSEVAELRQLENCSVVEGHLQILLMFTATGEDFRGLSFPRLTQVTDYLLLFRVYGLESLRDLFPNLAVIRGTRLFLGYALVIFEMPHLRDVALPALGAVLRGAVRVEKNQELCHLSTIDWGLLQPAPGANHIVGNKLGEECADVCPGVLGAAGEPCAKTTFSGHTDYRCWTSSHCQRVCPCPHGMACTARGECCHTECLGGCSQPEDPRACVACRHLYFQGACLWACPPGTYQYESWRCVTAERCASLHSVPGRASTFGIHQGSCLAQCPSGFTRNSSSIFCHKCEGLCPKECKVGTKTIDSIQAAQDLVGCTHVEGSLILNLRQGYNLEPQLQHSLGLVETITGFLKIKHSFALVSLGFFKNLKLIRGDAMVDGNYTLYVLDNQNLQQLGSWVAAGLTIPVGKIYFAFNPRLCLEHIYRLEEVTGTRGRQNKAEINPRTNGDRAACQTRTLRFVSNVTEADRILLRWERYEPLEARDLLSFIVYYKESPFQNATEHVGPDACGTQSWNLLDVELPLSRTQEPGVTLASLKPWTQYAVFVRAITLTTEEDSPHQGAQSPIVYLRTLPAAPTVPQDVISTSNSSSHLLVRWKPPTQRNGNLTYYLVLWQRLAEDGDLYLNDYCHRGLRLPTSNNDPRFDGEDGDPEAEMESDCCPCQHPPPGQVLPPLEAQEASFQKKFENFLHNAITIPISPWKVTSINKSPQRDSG
Chain of Insulin receptor-related protein (Homo sapiens) (P14616 747-1297 limits assumed): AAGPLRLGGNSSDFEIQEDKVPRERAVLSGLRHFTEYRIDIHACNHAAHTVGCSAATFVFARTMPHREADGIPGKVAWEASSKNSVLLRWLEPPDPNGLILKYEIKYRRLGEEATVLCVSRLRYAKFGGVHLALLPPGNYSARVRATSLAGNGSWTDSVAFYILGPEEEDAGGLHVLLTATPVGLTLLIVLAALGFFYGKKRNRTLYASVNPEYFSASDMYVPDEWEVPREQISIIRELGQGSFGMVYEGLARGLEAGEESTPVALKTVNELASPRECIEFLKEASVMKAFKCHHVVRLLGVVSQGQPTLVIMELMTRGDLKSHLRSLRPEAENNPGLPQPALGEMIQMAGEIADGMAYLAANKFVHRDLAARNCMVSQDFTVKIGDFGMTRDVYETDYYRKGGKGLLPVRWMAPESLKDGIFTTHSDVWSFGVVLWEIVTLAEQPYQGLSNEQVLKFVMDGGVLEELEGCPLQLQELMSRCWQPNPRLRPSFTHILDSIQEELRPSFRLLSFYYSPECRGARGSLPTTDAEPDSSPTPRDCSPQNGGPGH
Experiment [19] has the same target. As to conditions: at 1 µM.
Experiment [20] concerns the target T4, Tyrosine-protein kinase ITK/TSK (Homo sapiens) (UniProt Q08881).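 Further: mean percent inhibition of ITK from the GSK PKIS screen.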
T4 sequence (whole entry): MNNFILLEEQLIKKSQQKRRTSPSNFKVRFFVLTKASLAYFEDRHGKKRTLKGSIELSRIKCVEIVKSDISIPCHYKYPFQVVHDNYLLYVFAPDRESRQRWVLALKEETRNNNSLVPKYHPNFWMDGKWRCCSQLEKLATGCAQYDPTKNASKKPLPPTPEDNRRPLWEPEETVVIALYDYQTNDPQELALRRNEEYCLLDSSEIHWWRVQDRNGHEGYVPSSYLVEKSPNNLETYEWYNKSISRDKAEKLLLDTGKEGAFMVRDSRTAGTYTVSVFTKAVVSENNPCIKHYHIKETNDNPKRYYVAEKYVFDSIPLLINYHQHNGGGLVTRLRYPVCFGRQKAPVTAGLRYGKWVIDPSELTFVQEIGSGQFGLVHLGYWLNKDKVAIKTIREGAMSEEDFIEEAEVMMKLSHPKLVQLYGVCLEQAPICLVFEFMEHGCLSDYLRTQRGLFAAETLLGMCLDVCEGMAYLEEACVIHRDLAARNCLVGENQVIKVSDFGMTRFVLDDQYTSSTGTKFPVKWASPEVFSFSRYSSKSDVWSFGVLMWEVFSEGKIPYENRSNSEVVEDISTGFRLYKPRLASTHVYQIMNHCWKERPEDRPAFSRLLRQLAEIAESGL
As to conditions: at 0.1 µM.

Our source for the inhibition values is ChEMBL document CHEMBL1961873, “Compounds: GSK PKIS; Assays: Nanosyn kinase panel” (2012).

Chain of Tyrosine-protein kinase Fyn (Homo sapiens) (P06241 2-537 limits assumed): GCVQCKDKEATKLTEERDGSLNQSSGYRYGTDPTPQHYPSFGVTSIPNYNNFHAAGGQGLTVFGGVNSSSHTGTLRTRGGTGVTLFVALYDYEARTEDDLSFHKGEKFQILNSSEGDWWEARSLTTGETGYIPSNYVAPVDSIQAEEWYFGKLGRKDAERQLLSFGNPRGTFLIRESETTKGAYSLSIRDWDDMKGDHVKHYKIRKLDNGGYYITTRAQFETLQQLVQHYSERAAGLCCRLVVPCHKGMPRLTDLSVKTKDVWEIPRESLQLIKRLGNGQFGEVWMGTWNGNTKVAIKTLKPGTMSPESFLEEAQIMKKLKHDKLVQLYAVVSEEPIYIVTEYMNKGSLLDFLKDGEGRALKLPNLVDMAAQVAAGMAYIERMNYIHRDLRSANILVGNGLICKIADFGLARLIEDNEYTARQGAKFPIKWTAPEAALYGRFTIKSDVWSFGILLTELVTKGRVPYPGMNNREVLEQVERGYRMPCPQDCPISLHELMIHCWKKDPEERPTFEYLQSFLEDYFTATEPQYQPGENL
Chain of Vascular endothelial growth factor receptor 3 (Homo sapiens) (P35916 whole entry): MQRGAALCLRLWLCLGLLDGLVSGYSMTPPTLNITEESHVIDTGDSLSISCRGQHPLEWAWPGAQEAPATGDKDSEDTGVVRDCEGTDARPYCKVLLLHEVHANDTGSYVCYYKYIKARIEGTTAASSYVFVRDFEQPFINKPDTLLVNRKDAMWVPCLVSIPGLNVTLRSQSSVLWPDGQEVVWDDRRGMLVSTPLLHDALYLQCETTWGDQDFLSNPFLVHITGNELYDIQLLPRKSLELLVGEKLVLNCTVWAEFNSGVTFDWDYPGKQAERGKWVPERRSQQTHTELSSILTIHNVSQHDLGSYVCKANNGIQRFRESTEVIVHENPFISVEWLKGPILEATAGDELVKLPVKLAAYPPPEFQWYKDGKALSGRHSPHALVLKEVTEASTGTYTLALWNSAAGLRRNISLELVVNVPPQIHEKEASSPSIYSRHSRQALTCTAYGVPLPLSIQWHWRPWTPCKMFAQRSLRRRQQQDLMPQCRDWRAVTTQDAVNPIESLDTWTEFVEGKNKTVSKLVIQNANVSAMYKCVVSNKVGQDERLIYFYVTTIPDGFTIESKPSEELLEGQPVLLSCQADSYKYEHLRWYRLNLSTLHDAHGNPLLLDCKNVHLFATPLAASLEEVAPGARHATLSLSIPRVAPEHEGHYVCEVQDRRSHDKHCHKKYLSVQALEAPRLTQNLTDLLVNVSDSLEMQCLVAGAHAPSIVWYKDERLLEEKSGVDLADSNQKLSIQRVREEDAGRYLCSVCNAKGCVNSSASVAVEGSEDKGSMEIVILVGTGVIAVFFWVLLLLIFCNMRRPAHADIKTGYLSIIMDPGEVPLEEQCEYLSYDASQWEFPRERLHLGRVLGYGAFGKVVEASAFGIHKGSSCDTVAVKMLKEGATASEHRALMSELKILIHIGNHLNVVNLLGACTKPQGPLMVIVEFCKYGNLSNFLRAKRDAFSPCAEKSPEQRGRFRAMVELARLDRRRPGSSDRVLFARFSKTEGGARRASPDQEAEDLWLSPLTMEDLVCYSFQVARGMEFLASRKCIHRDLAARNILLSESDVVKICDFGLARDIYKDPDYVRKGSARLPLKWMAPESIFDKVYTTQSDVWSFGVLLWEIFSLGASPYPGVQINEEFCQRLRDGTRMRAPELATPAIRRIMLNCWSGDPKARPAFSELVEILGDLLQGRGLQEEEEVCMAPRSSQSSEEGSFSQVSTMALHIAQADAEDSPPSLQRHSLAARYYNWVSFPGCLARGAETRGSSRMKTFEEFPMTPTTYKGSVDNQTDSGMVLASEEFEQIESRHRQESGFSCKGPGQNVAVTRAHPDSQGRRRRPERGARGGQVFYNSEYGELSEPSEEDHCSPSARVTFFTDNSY

On to `C/C(Nc1ccc(S(N)(=O)=O)cc1)=C1/C(=O)Nc2ccccc21`, for which the inhibition (in general, the change of the read-out against control, counted positive when it falls) was 1.67% in [1]; -0.74% in experiment [2]; -0.72% in [3]; 8.06% in experiment [4]; 46.8% in experiment [5]; 7.83% in experiment [6]. For the same compound, the inhibition is 32.9% in experiment [7]; 12.1% in [8]; 50.6% in experiment [9]; 1.2% in [10]; 2.57% in [11]; -0.82% in experiment [12]. Further, the inhibition in [13] is 6.24%; in experiment [14] it was 0.12%; in experiment [15], 9.94%; in experiment [16], 2.85%; in experiment [17], 12.7%; in experiment [18] it was -2.56%. Also, the inhibition is -0.64% in experiment [19] and -0.1% in experiment [20].
On to `COC(=O)Nc1nc2ccc(Sc3ccc(NC(=O)Nc4cc(C(F)(F)F)ccc4F)cc3)cc2[nH]1`, for which the inhibition in experiment [1] is -0.45%; in [2], -0.3%; in [3], 0.84%; in experiment [4] it was 1.23%; in experiment [5], 6.34%; in experiment [6] it was 14.8%. Besides, the inhibition was 21.7% in [7]; 0.81% in experiment [8]; 3.42% in [9]; -1.41% in experiment [10]; 3.27% in experiment [11]; 39.5% in experiment [12]. The inhibition in experiment [13] was 14.4%; in experiment [14], 10.6%; in experiment [15], 6.91%; in experiment [16], 2.28%; in experiment [17], -0.75%; in experiment [18] it was 1.45%. Also, the figures for the inhibition in experiment [19] and in experiment [20] were -0.55% and 0.19%, respectively.
For the compound `NS(=O)(=O)c1ccc(N/N=C2\C(=O)Nc3ccc(C(=O)NCCCn4ccnc4)cc32)cc1`, the inhibition came out at 19% in [1]; 6.29% in [2]; 4.25% in experiment [3]; 37.3% in experiment [4]; 32.9% in [5]; 4.15% in [6]. Besides, the inhibition in experiment [7] was 26.7%; in [8], 2.86%; in experiment [9], 6.33%; in experiment [10], 2.07%; in experiment [11], 19.2%; in experiment [12], 5.3%. Further, the inhibition in experiment [13] stood at 17.8%; in [14] it was 2.13%; in experiment [15], 3.17%; in experiment [16] it was 6.3%; in [17] it was 6.66%; in [18], 2.1%. Moreover, the inhibition came to 3.71% in experiment [19] and 1.19% in [20].
As for `CCc1cccc(CC)c1/C=C/c1cncc(C(=O)NC)c1`, the inhibition was -1.94% in [1]; 1.32% in [2]; 1.99% in experiment [3]; 3.43% in experiment [4]; 4.06% in experiment [5]; 1.11% in [6]. For the same compound, the inhibition in experiment [7] was 2.42%; in [8], -1.63%; in experiment [9], 6.91%; in experiment [10], 3.51%; in [11], 3.44%; in experiment [12], 5.19%. For the same compound, the inhibition in experiment [13] amounted to 10%; in experiment [14], 3.36%; in experiment [15] it was 3.86%; in [16], 1.7%; in [17], 1.65%; in experiment [18] it was 5.5%. Also, the inhibition in experiment [19] amounted to 2.06%; in experiment [20] it was 0.83%.
